Consider 40 compounds from PubChem BioAssay AID492948 (National Center for Advancing Translational Sciences (NCATS), 2010).

Records with an inconclusive call do not appear. The source made the active and inactive calls. Calls come from the whole dose curve; as a rule, active = well fitted activation curve with a large enough effect; inconclusive = small, poorly fitted or top-dose-only effect; inactive = no such curve, though single readings can be large or run the other way.
Potency is the fitted concentration of half-maximal effect.

The test is described as follows: qHTS Assay for Agonists of the Relaxin Receptor RXFP1: V1B Hit Validation.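 For activation: cAMP accumulation with PDE4 inhibitor Ro 20-1724 present during compound exposure.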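 Note: counter-screen in HEK293 cells expressing V1B rather than RXFP1 for selectivity; nearly all actives have a fitted effect of over 65% in size.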 To be noted: HEK293 V1B cells, cAMP TR-FRET, 30 min; series mostly up to 115 µM. The source says:
NIH Chemical Genomics Center [NCGC]
NIH Molecular Libraries Probe Production Centers Network [MLPCN]
Assay Submitter (PI): Alexander Agoulnik
The relaxin hormone is involved in the variety of biological functions in normal tissues and diseases. The role of relaxin is well-established in female reproduction and parturition, mammary gland and endometrial development, maintenance of myometrial quiescence during pregnancy. Relaxin signaling through its G protein-coupled receptor (GPCR) RXFP1 results in ECM remodeling through regulation of collagen deposition, cell invasiveness, proliferation and overall tissue homeostasis. […] Recombinant human relaxin (rhRlx) is currently being tested in clinical trials as a protective agent in congestive heart failure, in treating severe preeclampsia, and as an anti-fibrotic agent in systemic sclerosis.
Upon relaxin binding RXFP1 activation leads to the activation of adenylate cyclase (AC) via Gs. cAMP will activate PKA, which phosphorylates many signaling proteins. Thus, detection of cAMP increase is an easy and reliable indication of relaxin receptor activation. To screen for agonists of the relaxin receptor, a HEK293T cell line stably transfected with RXFP1 was used. RXFP1 activation was assayed by changes in cAMP levels as detected with a time-resolved fluorescence energy transfer (TR-FRET) cAMP detection kit.
This assay measures activation of a cell expressing […], another GPCR targeted by relaxin, to determine the selectivity of compounds for RXFP1.
NCGC Assay Protocol Summary:
This is a cell-based assay for cAMP second messenger response to screen for agonists of the RXFP2 receptor. The assay was conducted in the presence of a PDE4 inhibitor (Ro 20174). The cells were lysed and the cAMP levels were measured with a TR-FRET cAMP kit. Presence of cAMP in the cell lysate disrupts binding between the cryptate-labeled anti-cAMP and d2-labeled cAMP pair, leading to a decrease in the TR-FRET signal. Data were normalized to the controls for basal activity (buffer only) and 100% activity (29 nM porcine relaxin). The EC50 values were determined from concentration-response data modeled with the standard Hill equation
1536-well assay protocol for the HEK293 V1B cAMP assay:
(1) Add 3 ul HEK293 RXFP2 cell culture. 2000 cells/well in DMEM/F12, 10% FBS, 1x Pen/Strep (dispensed offline with MultiDrop Combi).
(3) Add 23 nl compounds in DMSO solution. Final concentration was 0.5 - 58 uM.
(4) Incubate 30 min at 37C, 5% CO2.
(5) Add 1 ul cAMP-d2 in lysis buffer (HTRF cAMP HiRange kit, CisBio).
(6) Add 1 ul anti-cAMP antibody-cryptate in lysis buffer (HTRF cAMP HiRange kit, CisBio).
(7) Incubate 30 min at room temperature.
(6) Detect the assay plate in a ViewLux plate reader (PerkinElmer) with Ex=320 nm, Em1=615 nm and Em2=665 nm.
Keywords: relaxin, RXFP1, RXFP2, G-protein coupled receptor, cAMP, agonist, high throughput screening, MLSMR, MLSCN, NIH Roadmap, qHTS and NCGC
Background: In qHTS, concentration-response curves come from the screen itself.
With `Cc1cc(C(=O)OCC(=O)c2ccc(Br)s2)no1`, the Potency is 21.8 µM (active).
The value for `CCN(CC)S(=O)(=O)c1ccc(C)c(NC(=O)Cn2cnc3cc([N+](=O)[O-])ccc3c2=O)c1` was 34.6 µM (active); that for `COc1ccc(C(=O)Nc2ccc(S(=O)(=O)Nc3onc(C)c3C)cc2)c(OC)c1` was 14.9 µM (active); that for `CC(C)c1ccccc1NC(=O)c1ccccc1NC(=O)C1CCCCC1` was “inactive”.
For `O=C(O)c1ccc(N2C(=O)c3cccc4c(C(=O)O)ccc(c34)C2=O)cc1`, the Potency is 47.3 µM (active).
The value for `COc1cccc(CNC(=O)c2ccc(CS(=O)Cc3ccc(C)cc3)o2)c1` (stereo not given) was “inactive”.
As for `CCOC(=O)c1cc2c(=O)n3ccccc3nc2n(Cc2ccco2)c1=NC(=O)c1ccccc1OCC`, the Potency was 38.9 µM (active).
The value for `CC1CCCCN1C(=O)c1ccccc1NC(=O)c1ccco1` (stereo not given) was “inactive”; that for `O=C(Nc1cccc(C(F)(F)F)c1)c1ccccc1NC(=O)C1CCCCC1` was “inactive”; that for `O=C(COc1ncnc2scc(-c3ccccc3)c12)NCCN1C(=O)CSC1=O` was 19.4 µM (active).
The value for `COc1ccccc1NC(=O)CCCc1nnc2n(C)c(=O)c3sccc3n12` was 13.8 µM (active); that for `O=C(Nc1ccccc1)c1ccccc1NC(=O)C1CCCCC1` was “inactive”.
The value for `CCN(CC)S(=O)(=O)c1ccc2c(c1)N(CC(=O)Nc1cccnc1Cl)C(=O)CO2` was 17.3 µM (active); that for `CCC(Sc1ccc2nnc(-c3cccnc3)n2n1)C(=O)OC` (stereo not given) was 19.4 µM (active).
With `Cc1cc(C)nc(NS(=O)(=O)c2ccc(N3C(=O)c4ccccc4C3=O)cc2)n1`, the Potency is 29.8 µM (active).
The value for `O=C(Nc1ccccc1C(=O)Nc1ccccc1C(=O)NCc1ccco1)c1ccco1` was “inactive”.
The value for `O=C(Nc1ccccc1C(=O)N1CCN(c2ccccc2)CC1)c1ccco1` was “inactive”.
Turning to `Nc1c(S(=O)(=O)O)cc(NC(=O)c2ccccc2)c2c1C(=O)c1ccccc1C2=O`, the Potency entry was “inactive”.
The value for `CN(C)S(=O)(=O)c1ccc(C(=O)OCC(=O)Nc2cccnc2Cl)cc1` was 19.4 µM (active).
The value for `O=C(Nc1ccccc1C(=O)NCCc1ccc(O)cc1)c1ccco1` was “inactive”.
`CCNc1nc(NCC)nc(N(C)/N=C/c2ccco2)n1`: the Potency entry was “inactive”.
The value for `O=C(Nc1ccccc1C(=O)NCCN1CCOCC1)c1ccco1` was “inactive”.
The value for `COc1ccc(S(=O)(=O)Nc2ccccn2)c(C)c1C` was “inactive”; that for `N#CCCSc1ncnc2c1oc1ccccc12` was 19.4 µM (active); that for `O=C(Nc1ccccc1C(=O)N1CCCCC1)c1ccco1` was “inactive”.
In the case of `CC[N+](CC)(CCCCS(=O)(=O)[O-])CCNP1(=O)C=C(c2ccccc2)OC(c2ccccc2)=C1`, the Potency was 38.9 µM (active).
The value for `COc1cccc(C(=O)CSc2nnc(-c3cc(OC)cc(OC)c3)o2)c1` was 10.9 µM (active).
The value for `Cc1ccccc1OCC(=O)Nc1sc(C(=O)Nc2cccc(C)c2C)c(C)c1C#N` was 6.15 µM (active); that for `O=C(O)c1ccc(CN2C(=O)c3ccc(C(=O)O)cc3C2=O)cc1` was “inactive”; that for `COc1ccc(CN2C(=O)c3cccnc3C2=O)cc1S(=O)(=O)NC1CCCCC1` was 34.6 µM (active).
On to `COc1ccc(CC(=O)N/N=C/c2cccnc2)cc1OC`, for which the Potency result is “inactive”.
The value for `COc1ccc(NC(=O)CCCc2nnc3n(C)c(=O)c4sccc4n23)cc1` was 43.6 µM (active); that for `Cc1cccc(NC(=O)c2ccccc2NC(=O)C2CCCCC2)c1C` was “inactive”.
For `Nc1ncnc2c1ncn2C1OC(CO)C(O)C1O` (stereo not given), the Potency is 9.77 µM (active).
`O=C(Nc1cc(S(=O)(=O)N2CCOCC2)ccc1N1CCOCC1)c1cn2ccccc2n1`: the Potency was 30.9 µM (active).
The value for `CCN(CC)C(=O)c1cc(Cl)ccc1NC(=O)c1ccco1` was “inactive”; that for `Cc1cc(Br)c2nc3c(c(C(=O)O)c2c1)CCCCC3` was 1.54 µM (active).
The value for `Cc1cccc(NC(=O)c2ccccc2NC(=O)c2ccco2)c1` was “inactive”; that for `CC(=O)Nc1ccc(S(=O)(=O)NCc2cc(=O)n(C)c(=O)n2C)cc1` was 30.9 µM (active).
The value for `C=CCNc1ncnc2c1ncn2C1OC(CO)C(O)C1O` (stereo not given) was “inactive”.
